The subject of assay [1] is Plasmodium falciparum Sir2 (PF13_0152, Sir2A). As to the kind of experiment: Plasmodium falciparum Sir2A binding compounds – biochemical, small-molecule microarray, 635 nm fluorescence, primary screen (AID 1098).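 Also: score merges spot fluorescence intensity with its signal-to-noise ratio.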 As to conditions: fluorescence 635 nm, higher = more signal.
Assay [2] can be described thus: probe aDKK1 binding to arrayed compounds – biochemical, biotinylated probe, 635/667 nm fluorescence, primary screen (AID 1099).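 Also: score merges 667nm spot fluorescence with signal to noise across triplicate slides.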 The conditions noted are these: small-molecule microarray, higher = more signal.
The nature of assay [3]: probe aCHRDL2 binding to arrayed compounds – biochemical, biotinylated probe, 635/667 nm fluorescence, primary screen (AID 1100). The conditions noted are these: small-molecule microarray, higher = more signal.
Assay [4] is described as follows: change in splice reporter luminescence, either direction, cell-based, HEK293, spliceosome inhibition project, primary screen (AID 1101).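 Also: HEK293 cells carrying a splicing-competent luciferase reporter gene; test concentration not given here.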 As to conditions: HEK293 splicing luciferase reporter, 24 h, higher = more signal, called active from +8 up or from −8 down. In general terms: Reporter assays use an easily measured gene product as a stand-in for the process of interest.

Assay [5] addresses Fibroblast growth factor 10 (Homo sapiens) (UniProt O15520). In words: compounds binding fibroblast growth factor 10 – biochemical, small-molecule microarray, 635 nm fluorescence, primary screen (AID 1102). As to conditions: FGF10 binding, fluorescence 635 nm, higher = more signal.
Assay [6] concerns glycogen synthase kinase-3 (GSK3A per assay name; protocol says GSK3B). As to the kind of experiment: compounds binding glycogen synthase kinase-3 – biochemical, small-molecule microarray, 635 nm fluorescence, GSK3A, primary screen (AID 1103). Also: the record names both GSK3A and GSK3B. As to conditions: fluorescence 635 nm, higher = more signal.
Assay [7] concerns the target Epidermal growth factor receptor (Homo sapiens) (UniProt P00533). As to the kind of experiment: compounds binding epidermal growth factor receptor – biochemical, small-molecule microarray, 635 nm fluorescence, primary screen (AID 1104).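 Also: score merges 667 nm emission intensity with spot signal to noise over triplicate slides.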 The conditions noted are these: EGFR binding, higher = more signal.
The target in assay [8] is Follistatin-related protein 3 (Homo sapiens) (UniProt O95633). In words: compounds binding follistatin-related protein 3 – biochemical, small-molecule microarray, 635 nm fluorescence, primary screen (AID 1105).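 Also: score merges emission near 667 nm and signal to noise per printed spot across three slides.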 As to conditions: FSTL3 binding, higher = more signal.
Assay [9] addresses Dickkopf-related protein 1 (Homo sapiens) (UniProt O94907). As to the kind of experiment: small molecules binding DKK1 protein – biochemical, small-molecule microarray, 635 nm fluorescence scan, primary screen (AID 1106).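 Also: score merges emission near 667 nm with signal to noise over three replicate slides.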 As to conditions: higher = more signal.
For assay [10], the system named is Inhibin beta A chain (activin A). As to the kind of experiment: small molecules binding activin A – biochemical, small-molecule microarray, 635 nm fluorescence scan, primary screen (AID 1107).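 Also: mouse activin A protein probed at 4.33 µg/mL on printed slides; score merges bound-protein fluorescence near 667 nm with spot signal-to-noise.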 As to conditions: INHBA, higher = more signal.
Assay [11] deals with Human papillomavirus type 1a protein E7 (residues 44-93). As to the kind of experiment: small molecules binding HPV E7 44-93 – biochemical, small-molecule microarray, residues 44-93, 635 nm fluorescence, primary screen (AID 1108).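 Also: E7 fragment applied at 1 µg/mL in TBST for 1 h at 4 C; score combines spot fluorescence with its signal to noise ratio.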 The conditions noted are these: fluorescence 635 nm, higher = more signal.
Assay [12] is described as follows: hepatitis C replication reporter changes, two-sided – Huh7 cells, luciferase reporter, HCV replication inhibitor project, primary screen (AID 1109).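 Also: huh7 hepatoma cells harbouring a luciferase neomycin HCV replicon reporter; luciferase luminescence as measure of HCV replicon replication; test concentration not given here.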 As to conditions: Huh7 HCV replicon luciferase reporter, 48 h; higher = more signal.
Assay [13] deals with Left-right determination factor 2 (Homo sapiens) (UniProt O00292). As to the kind of experiment: small molecules binding LEFTY2 protein – biochemical, small-molecule microarray, 635 nm fluorescence scan, primary screen (AID 1110). The conditions noted are these: higher = more signal.
Assay [14] has as its target Calmodulin-1 (Homo sapiens) (UniProt P0DP23). In words: small molecules binding calmodulin-1 with EGTA – biochemical, small-molecule microarray, Cy5-labelled CALM1, profiling panel (AID 1111).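 Also: labelled calmodulin applied in Tris saline Tween buffer holding calcium plus EGTA and DTT.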 As to conditions: Cy5-CALM1 binding fluorescence, higher = more signal.
For assay [15] the target is unchanged. In words: small molecules binding Ca-loaded calmodulin-1 – biochemical, small-molecule microarray, Cy5-labelled CALM1, plus calcium, artefact control for SMM control-protein annotation, profiling panel (AID 1112).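 Also: score merges spot fluorescence with signal to noise from triplicate slides.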 The conditions noted are these: Cy5-CALM1 binding fluorescence, higher = more signal.
A short description of assay [16]: probe aWnt5a binding to arrayed compounds – biochemical, biotinylated probe, 635/667 nm fluorescence, primary screen (AID 1113).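 Also: score merges 667 nm fluorescence intensity with signal-to-noise per printed feature.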 The conditions noted are these: small-molecule microarray, higher = more signal.
A short description of assay [17]: probe aShh binding to arrayed compounds – biochemical, biotinylated probe, 635/667 nm fluorescence, primary screen (AID 1114).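 Also: probe is biotin-labelled aShh protein from a stem cell growth factor screen; measures binding of labelled protein to compounds printed on the slide; score merges feature fluorescence at 667 nm with signal-to-noise.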 The conditions noted are these: small-molecule microarray, higher = more signal.
The nature of assay [18]: probe aNog binding to arrayed compounds – biochemical, biotinylated probe, 635/667 nm fluorescence, primary screen (AID 1115).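 Also: probe is biotinylated aNog protein used at 0.15 µg/mL for 1 h at 4 C; z-score combines 667 nm fluorescence of each spot with its signal to noise.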 As to conditions: small-molecule microarray, higher = more signal.
Assay [19] concerns the target Torsin-1A-interacting protein 1 (Homo sapiens) (UniProt Q5JTV8). In words: compound microarray binding of lysate hLAP1 – cell lysate, small-molecule microarray, COS7 lysate, 635/667 nm fluorescence, primary screen (AID 1116). The conditions noted are these: 635 nm fluorescence, higher = more signal.
Assay [20] concerns the target Alpha-bungarotoxin (Bungarus multicinctus) (UniProt P60615). As to the kind of experiment: compounds binding labelled alpha-BTX control protein – biochemical, small-molecule microarray, Alexa647 label, 635/667 nm fluorescence, artefact control for SMM control protein annotation, profiling panel (AID 1117). The conditions noted are these: alpha-BTX-A647 binding fluorescence, higher = more signal.

Calls of active or inactive are those of the source.

Sequence of Alpha-bungarotoxin (Bungarus multicinctus) (P60615 whole entry, looked up): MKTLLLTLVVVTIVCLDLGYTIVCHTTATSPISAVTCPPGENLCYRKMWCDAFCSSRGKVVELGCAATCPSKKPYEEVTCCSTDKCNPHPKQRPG
Sequence of Follistatin-related protein 3 (Homo sapiens) (O95633 whole entry, looked up): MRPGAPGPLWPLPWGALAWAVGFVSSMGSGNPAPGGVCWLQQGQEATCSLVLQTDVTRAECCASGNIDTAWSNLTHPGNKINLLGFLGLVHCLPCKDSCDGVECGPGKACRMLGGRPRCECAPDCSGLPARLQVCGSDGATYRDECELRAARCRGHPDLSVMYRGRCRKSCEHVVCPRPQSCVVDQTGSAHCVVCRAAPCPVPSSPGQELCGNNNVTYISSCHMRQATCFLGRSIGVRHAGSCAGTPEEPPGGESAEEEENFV
Sequence of Dickkopf-related protein 1 (Homo sapiens) (O94907 whole entry, looked up): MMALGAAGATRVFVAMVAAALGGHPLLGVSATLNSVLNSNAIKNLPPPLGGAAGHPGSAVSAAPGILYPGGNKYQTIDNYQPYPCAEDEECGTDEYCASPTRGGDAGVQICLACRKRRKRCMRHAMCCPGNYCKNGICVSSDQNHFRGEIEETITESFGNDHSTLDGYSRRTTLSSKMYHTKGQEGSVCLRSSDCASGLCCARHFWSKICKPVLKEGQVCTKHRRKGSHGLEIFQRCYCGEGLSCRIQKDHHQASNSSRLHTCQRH
Sequence of Epidermal growth factor receptor (Homo sapiens) (P00533 whole entry, looked up): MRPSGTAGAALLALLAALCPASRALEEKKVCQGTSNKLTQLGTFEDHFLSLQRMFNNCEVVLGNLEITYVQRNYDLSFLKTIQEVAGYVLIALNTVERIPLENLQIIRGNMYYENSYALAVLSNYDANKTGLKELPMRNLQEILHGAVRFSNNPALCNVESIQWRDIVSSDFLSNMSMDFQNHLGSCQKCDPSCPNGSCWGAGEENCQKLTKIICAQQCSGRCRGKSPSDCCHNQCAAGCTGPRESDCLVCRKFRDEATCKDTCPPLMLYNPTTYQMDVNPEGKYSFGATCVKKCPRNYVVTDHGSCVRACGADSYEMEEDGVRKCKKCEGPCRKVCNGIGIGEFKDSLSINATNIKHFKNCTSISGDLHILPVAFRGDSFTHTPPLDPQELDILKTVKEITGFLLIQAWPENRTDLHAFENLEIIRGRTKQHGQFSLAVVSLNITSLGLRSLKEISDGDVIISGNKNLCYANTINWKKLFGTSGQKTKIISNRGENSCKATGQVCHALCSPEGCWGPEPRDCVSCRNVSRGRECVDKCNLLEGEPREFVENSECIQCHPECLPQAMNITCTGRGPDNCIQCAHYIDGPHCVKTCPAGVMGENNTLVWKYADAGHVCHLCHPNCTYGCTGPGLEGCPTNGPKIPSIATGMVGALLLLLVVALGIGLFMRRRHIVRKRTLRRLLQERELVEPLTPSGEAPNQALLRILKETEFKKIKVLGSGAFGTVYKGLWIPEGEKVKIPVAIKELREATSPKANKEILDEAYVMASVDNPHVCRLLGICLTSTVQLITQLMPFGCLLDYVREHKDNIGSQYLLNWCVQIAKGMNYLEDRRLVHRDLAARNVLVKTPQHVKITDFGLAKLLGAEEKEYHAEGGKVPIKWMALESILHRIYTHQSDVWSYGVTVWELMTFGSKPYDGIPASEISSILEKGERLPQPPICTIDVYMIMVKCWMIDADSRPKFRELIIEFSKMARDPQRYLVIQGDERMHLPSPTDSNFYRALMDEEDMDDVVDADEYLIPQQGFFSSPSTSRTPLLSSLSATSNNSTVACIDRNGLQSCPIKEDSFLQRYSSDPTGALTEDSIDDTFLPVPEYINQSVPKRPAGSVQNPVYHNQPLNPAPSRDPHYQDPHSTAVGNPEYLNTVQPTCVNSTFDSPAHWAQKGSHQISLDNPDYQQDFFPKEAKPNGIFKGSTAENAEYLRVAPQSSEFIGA
Sequence of Torsin-1A-interacting protein 1 (Homo sapiens) (Q5JTV8 whole entry, looked up): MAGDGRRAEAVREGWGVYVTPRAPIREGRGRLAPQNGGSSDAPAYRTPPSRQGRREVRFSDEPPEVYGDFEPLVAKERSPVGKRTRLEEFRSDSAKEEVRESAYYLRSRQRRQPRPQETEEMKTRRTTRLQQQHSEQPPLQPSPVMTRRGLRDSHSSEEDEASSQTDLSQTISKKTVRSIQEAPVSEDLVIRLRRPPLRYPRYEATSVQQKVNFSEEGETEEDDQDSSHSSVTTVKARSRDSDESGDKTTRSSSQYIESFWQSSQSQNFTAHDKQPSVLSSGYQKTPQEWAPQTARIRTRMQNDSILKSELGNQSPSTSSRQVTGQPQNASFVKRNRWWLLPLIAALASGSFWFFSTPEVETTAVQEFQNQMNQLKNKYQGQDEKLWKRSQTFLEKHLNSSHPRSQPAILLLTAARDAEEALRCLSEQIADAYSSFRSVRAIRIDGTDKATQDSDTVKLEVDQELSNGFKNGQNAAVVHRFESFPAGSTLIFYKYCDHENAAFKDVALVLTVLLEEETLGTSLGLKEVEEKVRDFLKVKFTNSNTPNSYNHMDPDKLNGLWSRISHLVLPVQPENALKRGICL
Sequence of Fibroblast growth factor 10 (Homo sapiens) (O15520 whole entry, looked up): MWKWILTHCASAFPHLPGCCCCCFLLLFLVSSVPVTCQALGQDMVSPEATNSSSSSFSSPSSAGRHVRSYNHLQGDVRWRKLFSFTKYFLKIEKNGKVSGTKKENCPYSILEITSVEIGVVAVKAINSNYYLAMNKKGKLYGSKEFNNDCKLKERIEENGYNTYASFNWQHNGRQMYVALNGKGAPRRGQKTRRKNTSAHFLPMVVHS
Sequence of Left-right determination factor 2 (Homo sapiens) (O00292 whole entry, looked up): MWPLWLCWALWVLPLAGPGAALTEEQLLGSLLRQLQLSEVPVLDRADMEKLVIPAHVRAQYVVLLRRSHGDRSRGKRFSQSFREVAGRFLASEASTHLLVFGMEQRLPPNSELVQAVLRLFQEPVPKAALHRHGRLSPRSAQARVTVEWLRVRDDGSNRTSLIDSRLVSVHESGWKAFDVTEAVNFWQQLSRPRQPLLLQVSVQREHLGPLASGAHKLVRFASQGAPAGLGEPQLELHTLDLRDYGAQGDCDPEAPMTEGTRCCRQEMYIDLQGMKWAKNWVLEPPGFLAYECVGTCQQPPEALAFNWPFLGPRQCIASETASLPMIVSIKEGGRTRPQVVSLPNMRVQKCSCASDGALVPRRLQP

On to `CCOC(=O)CCN1C(=O)[C@H]2[C@H]3[C@H](O)[C@H](O)CC(=O)[C@H]3CC[C@H]2C1=O`, for which the composite z-score was -0.0527 in assay [1]; -0.202 in assay [2]; -0.723 in [3]; 0.685 in assay [5]; 0.765 in assay [6]; 0.4 in assay [7]. Further, the composite z-score in [8] was 0.565; in [9], 0.745; in assay [10], -0.0903; in [11], 0.182; in assay [13] it was 0.412; in [14], 0.0492. The composite z-score in [15] was -0.375; in assay [16] it was -0.201; in [17] it was -0.229; in [18] it was -0.201; in assay [19], 0.619; in assay [20], 0.0323. Also, the z-score in assay [4] was -1.11 (inactive); in [12], -1.07.
On to `O=C1CCCC2OC12C(O)CCc1ccccc1` (stereo not given), for which the composite z-score in [1] is -0.2; in assay [2], -0.45; in assay [3], -0.503; in assay [5], 0.558; in assay [6], 0.263; in assay [7], 0.548. In addition, the composite z-score was 0.495 in assay [8]; 0.372 in [9]; 0.399 in assay [10]; -0.118 in [11]; 0.585 in assay [13]; -0.429 in [14]. Moreover, the composite z-score in [15] is -0.552; in assay [16] it was 0.0516; in [17] it was -0.206; in assay [18], -0.175; in assay [19] it was 0.0788; in assay [20] it was 0.176. Besides, the z-score was 0.00999 (inactive) in [4] and -0.862 in assay [12].
For the compound `CN1C(=O)C2C=CC(C(O)c3ccc(I)cc3)N(NC(=O)OC(C)(C)C)C2C1=O` (stereo not given), the composite z-score in assay [1] was 1.22; in [2], 0.829; in assay [3] it was 1.05; in assay [5], 0.599; in assay [6], 1.24; in assay [7], 0.04. The composite z-score was 0.925 in assay [8]; -0.168 in [9]; 0.599 in assay [10]; 1.41 in assay [11]; 0.0192 in assay [13]; 0.526 in assay [14]. In addition, the composite z-score was 0.202 in [15]; -0.0165 in assay [16]; 0.151 in [17]; 1.26 in assay [18]; 1.4 in assay [19]; 1.01 in assay [20]. The results for the z-score in assay [4] and in assay [12] were 2.31 (inactive) and 0.0411, respectively.
For the compound `O=C1O[C@@H](c2ccccc2)[C@@H](c2ccccc2)N2[C@@H](c3ccc(O)cc3)[C@]3(C(=O)Nc4ccccc43)[C@@H](C(=O)O)[C@H]12`, the composite z-score in assay [1] was 1.1; in assay [2] it was 0.74; in [3] it was 0.91; in assay [5], -0.0962; in assay [6], 0.536; in [7], -0.111. Moreover, the composite z-score was -0.0238 in assay [8]; -0.465 in assay [9]; 0.385 in assay [10]; 1.02 in [11]; -0.6 in assay [13]; 0.64 in [14]. The composite z-score is 0.212 in assay [15]; -0.174 in assay [16]; -0.793 in assay [17]; 0.0156 in [18]; 0.98 in assay [19]; -0.0356 in assay [20]. Further, the z-score was 0.451 (inactive) in assay [4] and -0.996 in [12].
For the compound `O=C1C[C@@H](O)[C@@H](O)[C@@H]2[C@@H]3C(=O)N(c4cccc(Oc5ccccc5)c4)C(=O)[C@@H]3CC[C@@H]12`, the composite z-score was 0.87 in assay [1]; -0.0115 in assay [2]; -0.464 in assay [3]; 0.806 in assay [5]; 0.655 in [6]; 0.387 in assay [7]. Moreover, the composite z-score in [8] is 0.925; in assay [9] it was 0.987; in assay [10] it was -0.0789; in [11], 0.994; in [13], 0.962; in assay [14], 0.77. For the same compound, the composite z-score in assay [15] was -0.261; in [16] it was -0.0327; in assay [17], -0.206; in [18], -0.4; in assay [19], 0.613; in [20] it was 0.106. The results for the z-score in assay [4] and in assay [12] were 0.0249 (inactive) and -0.197, respectively.
As for `Cc1ccc(C2CC=C(C(=O)O)CN2S(=O)(=O)c2ccc(C)cc2)cc1` (stereo not given), the composite z-score in assay [1] amounted to 1.3; in assay [2], 0.135; in assay [3] it was 0.665; in assay [5] it was 0.31; in assay [6] it was 0.834; in assay [7] it was 0.201. In addition, the composite z-score is 0.338 in assay [8]; 0.0374 in assay [9]; 0.584 in assay [10]; 1.35 in [11]; -0.403 in assay [13]; 0.189 in assay [14]. Also, the composite z-score in assay [15] is 0.15; in [16], 0.0018; in assay [17], -0.271; in [18], 0.241; in [19], 0.743; in [20], 0.802. In addition, the z-score in [4] was -0.16 (inactive); in assay [12] it was 0.602.

Source of the values: PubChem BioAssay.
